Screening results (PubChem BioAssay)
USP17 inh = blocks human USP17 ubiquitin-rhodamine cleavage; A8MUK1; purified USP17, Ub-rhodamine cleavage fluorescence, 3 h; inhibition, % at 50 µM; 6.5% of 47,000 active
USP30 block = inhibitors of human USP30 deubiquitinase. purified USP30, Ub-rhodamine cleavage fluorescence. 5.3% of 47,000 active. Q70CQ3. inhibition, % at 25 µM
USP7 block = blocks human USP7 ubiquitin-rhodamine cleavage; inhibition, % at 20 µM; 0.3% of 47,000 active; purified USP7, Ub-rhodamine cleavage fluorescence; Q93009
USP8 block = inhibitors of human USP8 deubiquitinase; 4.2% of 47,000 active; AID 1645853; purified USP8, Ub-rhodamine cleavage fluorescence, 30 min; inhibition, % at 20 µM
USP10 block = blocks human USP10 ubiquitin-rhodamine cleavage. purified USP10, Ub-rhodamine fluorescence, 60 min. inhibition, % at 20 µM. 1.1% of 47,000 active. AID 1645856
UCHL1 block = inhibitors of human UCHL1 deubiquitinase; inhibition, % at 20 µM; P09936; 0.2% of 47,000 active; purified UCHL1, Ub-rhodamine cleavage fluorescence; AID 1645859
Active calls of the source: *; i = inactive; nt = no result shown. An excerpt weighted towards active compounds, which were near 13% of everything screened. Cut-off read from the data, not from the text of the source: active = inhibition above about 30%; inactive = the rest.

SMILES	USP17 inh	USP30 block	USP7 block	USP8 block	USP10 block	UCHL1 block
Cc1nc(NCc2ccccn2)c2cc(-c3ccccc3)sc2n1	74.3*	2.3	2.5	30.3*	-0.7	0.1
O=C(Cn1c(=O)n(Cc2ccc(C(=O)NCc3ccccc3Cl)cc2)c(=O)c2ccccc21)Nc1cccc(F)c1	15.9	19.6	5.1	15.8	9.8	0.1
Cc1ccc(N2CCCn3c2nc2c3c(=O)n(CCN3CCOCC3)c(=O)n2C)cc1	15.5	33.6*	8.7	21.4	3.4	0.9
Cc1ccc(N2CC(c3nc4ccccc4n3CCOc3cccc(C)c3)CC2=O)cc1 (configuration not stated)	48.3*	47.2*	31.6*	94.6*	69.4*	5.2
Cc1ccc2[nH]c(=O)c(CN(Cc3cccnc3)S(=O)(=O)c3ccccc3)cc2c1	-7.0	9.9	0.0	0.2	0.0	-1.0
COc1ccc(Cl)cc1NC(=O)c1nc(-c2cn(-c3ccccc3)nn2)no1	16.1	13.8	-8.8	98.7*	32.3*	8.5
CCS(=O)(=O)N1CCCC(c2nc(N3CCOCC3)ncc2-c2cccnc2)C1 (configuration not stated)	-10.1	0.1	-0.9	1.1	-2.7	-3.0
O=C(Nc1cccc(Cl)c1)N1CCN(c2cc(C(F)(F)F)ccn2)CC1	58.9*	25.9	-3.5	2.5	4.8	0.1
CC1(C)c2[nH]c3ccccc3c2C[C@@H]2C(=O)N(C3CCCC3)CC(=O)N21	-0.7	3.9	-47.6	1.7	0.5	-2.8
Cc1onc(-c2ccccc2)c1C(=O)N[C@H]1[C@H](O)[C@H](O)C[C@@H]1c1ccccc1	13.8	8.4	-11.9	-5.5	2.0	-0.4
CC(C)Cn1c(=O)c2sccc2n2c(CCC(=O)NC3CCCC3)nnc12	10.4	18.3	-0.6	11.6	1.6	-1.4
COc1ccc2c(CNC3CCCC3)c(C(=O)O)n(Cc3ccccc3F)c2c1	0.7	-4.0	-13.5	-13.6	-1.4	-0.6
COc1ccc(NS(=O)(=O)c2ccc(Cl)c(NC(=O)CC(=O)c3ccc([N+](=O)[O-])cc3)c2)cc1	29.7	15.4	-1.5	37.1*	23.6	0.0
CC(=O)Nc1cccc(NC(=O)c2sc3nc(-c4ccccc4)cn3c2C)c1	46.7*	nt	-0.4	0.2	-1.4	4.3
Cc1ccc(NC(=O)COc2ccccc2C#N)cc1	15.7	6.7	-4.8	0.5	3.3	-1.3
Cc1ccc(C)c(CN2C(=O)c3ccccc3S(=O)c3ccc(C(=O)NCCc4ccccc4)cc32)c1 (configuration not stated)	8.7	37.9*	8.7	18.8	8.3	6.3
Clc1ccc(OCc2nn[nH]n2)c(Cl)c1	nt	0.2	-0.1	-20.3	0.2	-1.6
COc1ccc(-c2ccc(-c3nnn(CCN4CCCCC4)n3)cc2)cc1	17.9	0.5	0.1	46.6*	8.7	-3.0
O=C1Nc2c(Cl)cc(Cl)cc2C1(O)c1sc(NC2CCCCC2)nc1-c1ccccc1 (configuration not stated)	66.3*	8.1	3.4	87.4*	4.4	-0.7
O=C(N[C@@H]1C[C@@H](Oc2cccc(F)c2)[C@H](O)[C@H]1N1CCC(O)CC1)c1ccccn1	-120.2	-66.8	0.1	12.2	-3.7	0.0
CCCCCCCCCCCCCCCCCC(=O)OCC(O)COC(=O)CCCCCCCCCCCCCCCCC	-4.4	8.9	-29.2	2.0	-0.1	-3.6
CC(C)(C)c1nn(-c2ccccc2)c2[nH]c(=O)c(CNCc3ccco3)cc12	-37.8	-280.5	16.4	38.9*	-2.7	-9.2
CC(=O)c1cnc(-c2ccccn2)s1	3.3	-25.6	-3.9	43.5*	-4.0	0.2
Cc1ccccc1NC(=O)CC1C(=O)N(C2CCCC2)c2nc3ccccc3n21 (configuration not stated)	16.2	30.2*	-10.4	1.2	1.2	2.6
Cc1cccc(NC(=O)Cn2c(-c3nc(C)no3)cccc2=O)c1	-0.8	6.8	-0.1	7.2	-1.3	1.9
SMILES	USP17 inh	USP30 block	USP7 block	USP8 block	USP10 block	UCHL1 block
CN1CCCC(OC(=O)c2cc(Cl)cc(Cl)c2)C1 (configuration not stated)	nt	32.9*	-5.5	31.7*	4.3	3.3
COc1cccc(-c2cc(C(F)(F)F)c3c(-c4ccccc4)nn(-c4ccccc4)c3n2)c1	-28.9	-29.8	-2.4	-5.1	-5.0	-5.1
O=C(COC(=O)C(c1ccccc1)c1ccccc1)Nc1ccc(S(=O)(=O)N2CCCC2)cc1	0.3	13.2	7.9	2.8	10.5	4.5
Cc1ccc(-c2nnc(-n3ncc(C#N)c3N)c3ccccc23)cc1C	62.5*	-0.3	3.7	0.3	0.9	0.1
COc1cc2c(cc1OC)-c1cc(-c3cc(OC)c(OC)c(OC)c3)cn1CC2	-3.1	-140.5	3.5	35.9*	-3.5	0.1
O=C(C1CCCC1)N1Cc2ccccc2CC2(CCCN2Cc2ccncc2)C1 (configuration not stated)	-39.6	-140.5	-20.5	-46.6	-5.0	-14.2
O=C(Cc1ccc(F)cc1)N1CCC(c2[nH]nc3nccnc23)CC1	-3.9	-8.7	-4.9	-1.6	-1.8	-0.2
O=C(CCc1nc2ccccc2c(=O)[nH]1)Nc1ccc(Cl)cc1	-49.4	-27.5	-20.5	0.0	-0.5	-3.9
C=C1CCC2[C@](C)(CCC[C@]2(C)C(=O)OC)[C@H]1CCc1ccoc1CNC(C)C (some centres not stated)	18.4	23.9	11.2	10.8	-2.8	4.8
O=C(c1cc2ccccc2o1)N1CC=C(c2ccccc2)CC1	36.1*	50.4*	-20.4	21.1	12.2	5.6
Cc1cnc(C(=O)N2CCCC(c3ncc(Cc4ccc(F)cc4)o3)C2)cn1 (configuration not stated)	5.9	31.5*	3.3	17.4	0.0	2.4
CC(=O)Nc1cccc(C(=O)Nc2ccc(N3CCCC3=O)cc2)c1	12.6	25.0	6.1	2.6	1.8	4.9
CC(=O)c1cccc(NC(=O)C2CCCN(c3cnc4nccnc4c3)C2)c1 (configuration not stated)	-131.1	i	-80.6	-164.0	-8.5	-71.4
Cc1ccc(C(=O)Nc2ccc3ccccc3n2)cc1	2.4	5.0	1.6	4.9	1.2	-1.7
Cc1ccc(C)c(S(=O)(=O)N2CCC3(CC2)NC(=O)c2ccccc2N3)c1	58.6*	19.6	6.0	20.0	-2.6	3.2
COc1ccc(-c2cc3nc([C@H](C)NC(=O)Cc4ccccc4C)nn3cn2)cc1	60.8*	26.6	32.2*	94.4*	36.4*	3.6
Cc1ccc(NC(=O)c2noc3c2CCc2sccc2-3)cc1Cl	12.8	20.4	14.5	20.4	11.3	-0.4
COC(=O)c1ccccc1NC(=O)c1ccc(S(=O)(=O)N2CCCC2)cc1	15.5	42.6*	-0.1	1.5	6.7	-3.7
NCCCN1CCC(c2cc(OCc3ccccc3)no2)CC1	-32.0	nt	-0.7	-3.5	-1.3	-3.3
O=C(O)CC(NS(=O)(=O)c1cc(Cl)cc(Cl)c1)c1ccccc1[N+](=O)[O-] (configuration not stated)	11.1	13.5	4.0	-13.4	1.3	0.4
COC(=O)C(NC(=O)CCC(=O)O)c1ccc(OC)c(Cl)c1 (configuration not stated)	-1.9	-3.8	nt	-2.0	-4.0	0.9
CCOc1ccc(CNC(=O)CCn2cnc3ccccc3c2=O)cc1	-105.9	3.4	-7.4	63.8*	-1.3	-0.8
